Measured values reported in PubChem BioAssay (Tox21).
Inconclusive results are not listed. Active and inactive are the calls of the source. Unless noted, calls follow the shape of the dose curve; as a rule, active = well fitted curve in the direction sought with a large enough effect in the repeat runs; inconclusive = weak or mixed curves; inactive = no such curve, though single readings can be large; an effect the other way counts as inactive or inconclusive.

Columns and labels:
[1] = qHTS assay to identify small molecule antagonists of the glucocorticoid receptor (GR) signaling pathway - cell viability counter screen (AID 720693); also: nearly all actives have a fitted effect of over 55% in size; also: potency is read from the fitted curve at half-maximal effect
[2] = qHTS assay for identifying genotoxic compounds that show differential cytotoxicity against isogenic chicken DT40 cell lines with known DNA damage response pathways - wild type cell line (AID 743012); also: nearly all actives have a fitted effect of over 60% in size; also: potency is read from the fitted curve at half-maximal effect
Procedure, shortened: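 Viability of DNA repair-proficient chicken DT40 cells was assessed by CellTiter-Glo luminescence following 40 h compound exposure at 37 C/5% CO2.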

[3] = qHTS assay for identifying genotoxic compounds that show differential cytotoxicity against isogenic chicken DT40 cell lines with known DNA damage response pathways - Rev3 mutant cell line (AID 743014); also: nearly all actives have a fitted effect of over 55% in size; also: potency is read from the fitted curve at half-maximal effect
[4] = qHTS assay for identifying genotoxic compounds that show differential cytotoxicity against isogenic chicken DT40 cell lines with known DNA damage response pathways - Rad54/Ku70 mutant cell line (AID 743015); also: nearly all actives have a fitted effect of over 60% in size; also: potency is read from the fitted curve at half-maximal effect
[5] = qHTS assay to identify small molecule antagonists of the androgen receptor (AR) signaling pathway using the MDA cell line - cell viability counter screen (AID 743041; also: nearly all actives have a fitted effect of over 45% in size; also: potency is read from the fitted curve at half-maximal effect)
Procedure, shortened: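 Viability read by CellTiter-Fluor fluorescence in the same wells as the antagonist screen, added after 15.5 h of a 16 h, 37C exposure. Human breast carcinoma MDA-kb2 AR-luc cells, compounds co-dosed with agonist R1881.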

[6] = qHTS assay to identify small molecule antagonists of the androgen receptor (AR) signaling pathway - cell viability counter screen (AID 743033; also: nearly all actives have a fitted effect of over 45% in size; also: potency is read from the fitted curve at half-maximal effect)
[7] = molecular target: Androgen receptor (Homo sapiens) (UniProt P10275); assay: qHTS assay to identify small molecule agonists of the androgen receptor (AR) signaling pathway using the MDA cell line (AID 743040; also: nearly all actives have a fitted effect of over 20% in size; also: potency is read from the fitted curve at half-maximal effect)
Procedure, shortened: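 Luciferase agonist assay: 16 h compound exposure at 37C without CO2 in MDA-kb2 AR-luc cells, whose MMTV promoter responds to both AR and GR. Luminescence measured after 30 min room-temperature incubation with ONE-Glo.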

[8] = molecular target: Androgen receptor (Homo sapiens) (UniProt P10275); assay: qHTS assay to identify small molecule antagonists of the androgen receptor (AR) signaling pathway using the MDA cell line (AID 743042; also: nearly all actives have a fitted effect of over 55% in size; also: potency is read from the fitted curve at half-maximal effect)
Procedure, shortened: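 Antagonist mode: compounds plus R1881 agonist added to MDA-kb2 AR-luc cells, incubated 16 h at 37C. Luciferase reporter luminescence quantified, with multiplexed CellTiter-Fluor readout for cell viability.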

[9] = molecular target: Androgen receptor (Homo sapiens) (UniProt P10275); assay: qHTS assay to identify small molecule agonists of the androgen receptor (AR) signaling pathway (AID 743036; active = well fitted activation curve with a large enough effect in the signal ratio in the repeat runs, with a control signal flat, not every such curve was filed as active; the % refers to the signal ratio)
Procedure, shortened: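 In this Tox21 qHTS, 2,000 HEK293 AR-bla cells per well were incubated with compounds for 16 h at 37C and 5% CO2. Fluorescence intensity was recorded 2 h after adding LiveBLAzer B/G FRET substrate at room temperature.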

[10] = molecular target: Androgen receptor (Homo sapiens) (UniProt P10275); assay: qHTS assay to identify small molecule antagonists of the androgen receptor (AR) signaling pathway (AID 743035; active = well fitted inhibition curve with a large enough effect in the signal ratio in the repeat runs, not every such curve was filed as active; the % refers to the signal ratio; also: potency is read from the fitted curve at half-maximal effect)
Procedure, shortened: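 Reporter HEK293 cells were exposed to compounds and R1881 overnight (16 h, 37C); beta-lactamase activity was then quantified by FRET fluorescence.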

Measured: Potency

Sequence of Androgen receptor (Homo sapiens) (P10275 whole entry, looked up): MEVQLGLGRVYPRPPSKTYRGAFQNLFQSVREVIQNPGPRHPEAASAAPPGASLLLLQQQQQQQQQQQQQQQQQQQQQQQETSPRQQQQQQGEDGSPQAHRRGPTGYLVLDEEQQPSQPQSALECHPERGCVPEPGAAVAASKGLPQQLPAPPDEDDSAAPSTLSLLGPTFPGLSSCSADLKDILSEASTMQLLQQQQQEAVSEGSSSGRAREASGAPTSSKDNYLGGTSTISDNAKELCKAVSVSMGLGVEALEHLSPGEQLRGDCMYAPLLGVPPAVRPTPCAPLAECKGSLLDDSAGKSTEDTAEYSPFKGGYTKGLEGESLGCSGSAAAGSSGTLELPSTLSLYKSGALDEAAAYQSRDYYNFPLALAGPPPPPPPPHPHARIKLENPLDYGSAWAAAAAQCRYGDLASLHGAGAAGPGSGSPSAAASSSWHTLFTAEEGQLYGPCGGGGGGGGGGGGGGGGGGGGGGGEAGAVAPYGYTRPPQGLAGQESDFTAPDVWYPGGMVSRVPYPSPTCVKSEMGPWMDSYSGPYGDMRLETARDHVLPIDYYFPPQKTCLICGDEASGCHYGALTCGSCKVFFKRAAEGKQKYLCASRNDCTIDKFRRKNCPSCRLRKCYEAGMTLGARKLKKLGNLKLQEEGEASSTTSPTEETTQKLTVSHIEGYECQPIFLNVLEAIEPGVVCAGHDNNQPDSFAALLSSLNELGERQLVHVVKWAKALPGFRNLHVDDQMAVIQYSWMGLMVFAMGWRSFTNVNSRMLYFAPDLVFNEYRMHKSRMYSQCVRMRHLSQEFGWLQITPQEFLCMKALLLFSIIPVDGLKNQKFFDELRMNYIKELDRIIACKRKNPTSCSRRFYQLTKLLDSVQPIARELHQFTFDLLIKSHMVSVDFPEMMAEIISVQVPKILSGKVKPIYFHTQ

O=C(O)CCCCCCC(=O)O
inactive: [1] | [2] | [3] | [4] | [5]

Cc1c(C)n(Cc2ccccc2)c2ccc(C(=O)OCCN(C)C)cc12
active: [2] 3.76 µM | [3] 3.76 µM | [4] 6.68 µM
inactive: [1]

CCCCCCCC/C=C\CCCCCCCC(=O)OCCOC(=O)CCCCCCC/C=C\CCCCCCCC
inactive: [1] | [2] | [3] | [4] | [6] | [5]

Cc1cccc(Br)c1
inactive: [1] | [2] | [3] | [4] | [6] | [5]

Cc1cc2c(C(C)C)c(O)c(O)c(C=O)c2c(O)c1-c1c(C)cc2c(C(C)C)c(O)c(O)c(C=O)c2c1O
active: [1] 9.52 µM | [2] 10.6 µM | [3] 13.3 µM | [4] 11.9 µM | [6] 21.3 µM

C=C(c1ccc(C(=O)O)cc1)c1cc2c(cc1C)C(C)(C)CCC2(C)C
active: [1] 13.4 µM | [3] 77 µM | [4] 68.6 µM
inactive: [2] | [6] | [5]

CCCCCCC(C)OC(=O)COc1nc(F)c(Cl)c(N)c1Cl (stereo unspecified)
inactive: [1]
active: [2] 43.3 µM | [3] 38.6 µM | [4] 38.6 µM

Cc1nc(Nc2ncc(C(=O)Nc3c(C)cccc3Cl)s2)cc(N2CCN(CCO)CC2)n1
inactive: [1] | [6]
active: [2] 5.96 µM | [3] 9.44 µM | [4] 6.68 µM

CCCCOC(=O)C(C)CC (stereo unspecified)
active: [2] 12.2 µM | [3] 13.7 µM | [4] 13.7 µM | [6] 43.6 µM
inactive: [1] | [5]

Cc1ccc(N)cc1O
active: [2] 30.6 µM | [3] 56.1 µM | [4] 52 µM
inactive: [1] | [6] | [7]

C=CC(=O)OCC(O)COc1ccccc1 (stereo unspecified)
active: [1] 38.9 µM | [2] 24.3 µM | [3] 27.3 µM | [4] 30.6 µM

NC(=O)c1ccccc1N
inactive: [1] | [2] | [3] | [4] | [6] | [7] | [5] | [8]

O=S(=O)(O)CCCN1CCOCC1
inactive: [1] | [2] | [3] | [4] | [6] | [5]

O=C(O)CC(=O)O
inactive: [1] | [2] | [3] | [4] | [6] | [5]

CCCCCCCCCC(=O)N(C)C
inactive: [1] | [2] | [3] | [4] | [6] | [5]

CCCN(CCc1cccs1)[C@H]1CCc2c(O)cccc2C1
inactive: [1] | [6] | [7] | [5] | [8]
active: [2] 18.8 µM | [3] 26.6 µM | [4] 23.7 µM

O=Nc1ccc(NO)cc1
inactive: [1] | [2] | [3] | [4] | [6] | [5]

O=C(O)CCn1c2c(c3ccccc31)C[C@H](NS(=O)(=O)c1ccc(F)cc1)CC2
inactive: [1] | [2] | [3] | [4] | [5]

COCC(=O)O[C@]1(CCN(C)CCCc2nc3ccccc3[nH]2)CCc2cc(F)ccc2[C@@H]1C(C)C
inactive: [7]
active: [1] 10.7 µM | [2] 2.37 µM | [3] 4.22 µM | [4] 4.73 µM | [6] 10.7 µM | [5] 9.44 µM | [8] 7.5 µM

Oc1ccc(-c2ccccc2)c(Cl)c1
inactive: [1] | [2] | [9] | [5] | [8]
active: [3] 30.6 µM | [4] 30.6 µM | [7] 68.6 µM

CCCCCCCCCCCCN(CCO)CCO
inactive: [7]
active: [1] 34.5 µM | [2] 0.86 µM | [3] 0.172 µM | [4] 0.609 µM | [6] 43.5 µM | [5] 19.3 µM | [8] 15.3 µM

CCCCCCCCCCCCCOP(=O)(O)O
inactive: [1] | [2] | [3] | [4]

NCCCCCCNCCCCCCN
inactive: [1] | [6] | [5]
active: [2] 7.57 µM | [3] 6.75 µM | [4] 5.36 µM

CC(=O)Nc1ccc(O)cc1
inactive: [1] | [2] | [3] | [4] | [6] | [5]

Cc1cccc(C)c1NC(=O)CN1CCN(CCCC(c2ccc(F)cc2)c2ccc(F)cc2)CC1
active: [2] 4.03 µM | [3] 5.69 µM | [4] 7.17 µM
inactive: [1] | [6] | [5]

CCCCCCOc1cc(C)c(O)c(C)c1C
inactive: [5]
active: [1] 49.6 µM | [2] 19.6 µM | [3] 22 µM | [4] 15.5 µM

CC(C)(c1cc(Br)c(OCCO)c(Br)c1)c1cc(Br)c(OCCO)c(Br)c1
inactive: [9] | [7]
active: [1] 38 µM | [2] 7.52 µM | [3] 13.4 µM | [4] 16.8 µM | [10] 17 µM | [8] 42.3 µM
